Assay outcomes from PubChem BioAssay.
In the library only some 3.2% were active in any assay of this set; here they are far more common.
Tau fibril FP = inhibitors of human tau fibril formation | P10636 | K18 P301L tau heparin fibrillization, Alexa594 FP, 6 h | Potency, µM (series often up to 57.7 µM), for inactives: at the top dose activity, negative = inhibition, hits mostly inhibitors | hit rate 0.39% among 280,000 | AID 1468; note: potency is the fitted concentration of half-maximal effect; % is set by controls: 0 for no effect and ±100 for the full control effect; nearly all actives have a fitted effect of over 55% in size
Target sequence (P10636 561-689 P618L limits assumed): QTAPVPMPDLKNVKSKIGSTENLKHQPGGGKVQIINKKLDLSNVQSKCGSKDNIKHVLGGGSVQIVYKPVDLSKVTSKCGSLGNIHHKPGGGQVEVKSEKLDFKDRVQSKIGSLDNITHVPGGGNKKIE
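Read-out: fluorescence polarization of Alexa 594-labeled tau (0.24 uM), 555 nm excitation, 632 nm emission. Mixtures held 15 uM unlabeled K18 P301L, compound and 20 uM heparin, pH 7 acetate buffer, incubated 6 hr at 37 C.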
Tau fluor cs = counter-screen for tau fibril formation inhibitors. hit rate 0.93% among 280,000. tau K18 P301L Alexa594 fluorescence, heparin fibrillization. Potency, µM (doses to about 57.7 µM), for inactives: top-dose activity change, negative = decrease. AID 1463; note: potency is the fitted concentration of half-maximal effect; % is set by controls: 0 for no effect and ±100 for the full control effect; nearly all actives have a fitted effect of over 55% in size
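Human tau K18 P301L (15 uM unlabeled, 0.24 uM Alexa 594-labeled) in 100 mM sodium acetate pH 7 with 20 uM heparin, 6 hr at 37 C. ThT 30 uM added, 1 hr ambient; Alexa 594 FP and total fluorescence read at 555/632 nm.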
KDM4E inh = JMJD2E (human) inhibition. B2RXH2. JMJD2E catalytic domain, FDH-coupled NADH fluorescence (FDH is formaldehyde dehydrogenase). Potency, µM (highest dose often 57.1 µM), for inactives: top-dose activity change, negative = inhibition, actives largely listed as inhibitors. hit rate 1.6% among 230,000. AID 2147; active = well fitted inhibition curve with a large enough effect, not every such curve was filed as active; inconclusive = small, poorly fitted or top-dose-only effect, or another doubt; inactive = no such curve, though single readings can be large or run the other way;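 note: potency is the fitted concentration of half-maximal effect; 0% = wells with enzyme and -100% = buffer wells without enzyme; nearly all actives have a fitted effect of over 50% in size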
CBFb-RUNX1 inh = blocks binding between human CBF-beta and RUNX1 | Q01196+Q13951 | AlphaScreen CBFb-His/RUNX1-biotin binding, biochemical | Potency, µM (titrated, usually from 59.8 µM), for inactives: at the top dose activity, negative = inhibition, most hits filed as inhibitors | 230,000 tested, under 10 active | AID 1477; note: % of control where 0% means no effect
Target sequence (Q01196 whole entry, looked up): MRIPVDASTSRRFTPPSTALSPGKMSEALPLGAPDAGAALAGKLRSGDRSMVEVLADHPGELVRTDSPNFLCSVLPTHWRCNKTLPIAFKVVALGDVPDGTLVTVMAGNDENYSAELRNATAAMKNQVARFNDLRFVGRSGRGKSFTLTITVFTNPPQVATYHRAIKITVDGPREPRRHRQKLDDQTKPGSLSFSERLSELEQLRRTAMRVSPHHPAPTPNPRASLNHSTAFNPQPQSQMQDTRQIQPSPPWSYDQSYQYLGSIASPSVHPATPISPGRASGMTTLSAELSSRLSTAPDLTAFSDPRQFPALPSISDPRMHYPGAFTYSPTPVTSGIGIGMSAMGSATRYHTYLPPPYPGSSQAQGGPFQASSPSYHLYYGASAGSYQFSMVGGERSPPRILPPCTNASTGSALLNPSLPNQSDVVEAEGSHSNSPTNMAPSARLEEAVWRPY
Target sequence (Q13951 whole entry, looked up): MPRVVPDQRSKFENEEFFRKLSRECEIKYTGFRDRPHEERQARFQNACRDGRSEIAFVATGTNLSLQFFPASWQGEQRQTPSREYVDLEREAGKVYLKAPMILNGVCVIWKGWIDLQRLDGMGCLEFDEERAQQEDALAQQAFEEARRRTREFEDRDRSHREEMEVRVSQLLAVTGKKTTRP
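Proteins preincubated together for 20 min at RT before compound addition; 15 min later, nickel and streptavidin beads were added and left 90 min prior to AlphaScreen measurement.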
Tau fibril ThT = inhibitors of human tau fibril formation, thioflavin T binding; hit rate 2.1% among 270,000; Potency, µM (doses to about 57.4 µM), for the others: at the top dose activity, negative = inhibition, usual class: inhibitors; P10636; recombinant tau K18 P301L (four-repeat tau fragment), heparin-induced fibrillization, ThT fluorescence; note: potency is the fitted concentration of half-maximal effect; % is set by controls: 0 for no effect and ±100 for the full control effect; nearly all actives have a fitted effect of over 55% in size
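Aggregation was driven by heparin (20 uM final) acting on recombinant tau […] bearing P301L in 100 mM sodium acetate pH 7; fibrils were detected with Thioflavin T.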
Lamin A splicing = changes lamin A minigene splicing in HeLa cells. HeLa LMNA splicing GFP/RFP minigene ratio, 48 h. Potency, µM (titrated, usually from 46.1 µM), without a hit: at the highest dose ratio change, negative = inhibition, most hits filed as inhibitors. hit rate 0.01% among 200,000. AID 1487; active = well fitted inhibition curve with a large enough effect in the signal ratio, with a control signal flat, not every such curve was filed as active; inconclusive = small, poorly fitted or top-dose-only effect, or effect the other way, or a change in a side signal; the % refers to the signal ratio; note: potency is the fitted concentration of half-maximal effect; % is set by controls: 0 for no effect and ±100 for the full control effect
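S3 HeLa stable clones carrying a lamin A-EGFP splicing minigene plus DsRed2 were seeded at 600 cells/well in Opti-MEM with 2% FBS, pin-dosed and incubated 48 h at 37°C. Acumen cytometry (488 nm) gave the GFP/RFP total-intensity ratio.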
* = called active by the depositor; ? = inconclusive; nt = no result given; [ ] = dose if it differs, or a comment. Unless noted, calls come from the whole dose curve; as a rule, active = well fitted curve in the direction sought with a large enough effect; inconclusive = small, poorly fitted or top-dose-only effect, or another doubt; inactive = no such curve, though single readings can be large; an effect the other way counts as inactive or inconclusive.

SMILES	Tau fibril FP	Tau fluor cs	KDM4E inh	CBFb-RUNX1 inh	Tau fibril ThT	Lamin A splicing
CCN(CC)CCNC(=O)c1ccc2c(c1NCCO)C(=O)c1ccccc1C2=O	0%	?	-8%	-26%	16µM*	nt
COc1ccc(-c2nc(SCC(=O)Nc3ccc4c(c3)OCO4)c(-c3ccc(F)cc3)[nH]2)cc1OC	3%	?	nt	nt	1%	nt
COc1ccc2nc(N=Nc3c(O)ccc4ccccc34)sc2c1	-4%	?	8%	-19%	2.8µM*	1%
Cc1cc(Cl)ccc1N=c1ssnc1Cl	22µM*	-27%	11µM*	-22%	14µM*	-7%
Cc1ccc(S(=O)(=O)Nc2ccc(O)c3ncccc23)cc1	6%	-12%	25µM*	?	-14%	nt
COc1cc(SC#N)ccc1N=Cc1c(C)[nH]n(-c2cccc3ccccc23)c1=O	?	-17%	0%	11%	7.9µM*	4%
CCC(=O)Oc1c(Sc2ccc(Cl)cc2)c(C)nn1-c1ccccc1	?	-30%	nt	nt	22µM*	nt
CC1CCN(S(=O)(=O)c2ccc3c(ccc(=O)n3CC(=O)NCc3ccccc3)c2)CC1	-5%	-21%	nt	nt	3%	?
NC[C@@H]1O[C@H](C23CC4CC(CC(C4)C2)C3)Cc2c1ccc(O)c2O	-4%	?	22µM*	6%	?	?
COc1ccc(-c2noc(-c3ccccc3NC(=O)c3cc(OC)c(OC)c(OC)c3)n2)cc1	-6%	-5%	nt	nt	?	nt
COc1ccc(/C=C(\NC(=O)c2ccccc2)C(=O)NC2CCCCC2)cc1	2%	-6%	nt	nt	-7%	nt
CCc1c(CN2CCN(c3cccc(C)c3C)CC2)csc1C	1%	-12%	nt	nt	-14%	nt
Cc1cc(C)c2c(c1)/C(=C/C(=O)c1ccc(Br)s1)C(=O)N2	-13%	20µM*[quencher]	1%	1%	28µM*	1%
O=C(O)c1cccc(C(=O)O)n1	-9%	-2%	8.9µM*	-1%	-13%	2%
CC[C@H](C)[C@H](NC(=O)[C@H](Cc1ccc(O)cc1)NC(=O)[C@H](Cc1cnc[nH]1)NC(=O)[C@H](CCCNC(=N)N)NC(=O)[C@H](CC(C)C)NC(=O)[C@H](C)NC(=O)[C@H](CO)NC(=O)[C@H](Cc1ccc(O)cc1)NC(=O)[C@H](Cc1ccc(O)cc1)NC(=O)[C@H](CCCNC(=N)N)NC(=O)[C@H](C)NC(=O)[C@H](CC(C)C)NC(=O)[C@H](CC(=O)O)NC(=O)[C@H](CCC(=O)O)NC(=O)[C@H](C)NC(=O)[C@@H]1CCCN1C(=O)[C@H](C)NC(=O)[C@H](CC(=O)O)NC(=O)[C@H](CCC(=O)O)NC(=O)CNC(=O)[C@@H]1CCCN1C(=O)[C@H](CC(N)=O)NC(=O)[C@H](CC(=O)O)NC(=O)[C@@H]1CCCN1C(=O)[C@H](CCCCN)NC(=O)[C@@H](N)CO)C(=O)N[C@@H](CC(N)=O)C(=O)N[C@@H](CC(C)C)C(=O)N[C@H](C(=O)N[C@H](C(=O)N[C@@H](CCCNC(=N)N)C(=O)N[C@@H](CCC(N)=O)C(=O)N[C@@H](CCCNC(=N)N)C(=O)N[C@@H](Cc1ccc(O)cc1)C(N)=O)[C@@H](C)O)[C@@H](C)CC	nt	nt	nt	2%	nt	nt
S=C(c1ccc(-c2ccccc2Cl)o1)N1CCOCC1	-14%	?	-2%	-21%	25µM*	13%
COc1ccccc1N(O)C1CC(=O)N(c2ccc(Br)cc2)C1=O (centres undefined)	?	?	-28%	-6%	14µM*	-7%
O=[N+]([O-])c1cccc(N/N=C/c2cccc(O)c2O)c1	5%	16µM*[quencher]	14µM*	-26%	7.9µM*	?
COc1ccc(N=Nc2ccc(O)c3ncccc23)cc1	?	-26%	?	2%	1.4µM*	nt
COc1ccc(-c2cc(=O)n(-c3ccc([N+](=O)[O-])cc3)[nH]2)cc1	1%	?	?	3%	11µM*	?
CCCOc1ccc(C2C(=O)N(C3CCCCC3)CC(=O)N2CCC2=CCCCC2)cc1OC (centres undefined)	2%	8%	nt	nt	3%	-11%[46 µM]
CC(/C=C1\SC(=S)N(C(C(=O)O)c2ccccc2)C1=O)=C\c1ccccc1 (centres undefined)	-13%	-13%	-1%	-27%	32µM*	nt
Oc1cccc(NC(=S)N=Nc2c(O)[nH]c3ccc(Br)cc23)c1	-2%	11µM*[quencher]	6%	?	6.3µM*	nt
CCCn1c(COc2cccc(C)c2)nc2ccccc21	-1%	-8%	nt	nt	-12%	nt
CSc1ccc(C2NC(=O)c3c(sc4c3CCN(C)C4)N2)cc1 (centres undefined)	1%	-8%	-3%	1%	-5%	9%
SMILES	Tau fibril FP	Tau fluor cs	KDM4E inh	CBFb-RUNX1 inh	Tau fibril ThT	Lamin A splicing
Cc1ccc(F)cc1NC(=O)Nc1cc(C(C)(C)C)nn1C	5%	-27%	-3%	5%	-5%	-26%[46 µM]
CC(=O)N[C@H]1C(O[C@@H]2O[C@H](C[C@@H](O)[C@H]3O[C@@H](N4CCC(=O)NC4=O)[C@H](O)[C@@H]3O)[C@H](O)[C@H](O)[C@H]2NC(=O)/C=C/CCCCCCCCCCC(C)C)OC(CO)[C@@H](O)[C@@H]1O (some centres undefined)	-13%	-27%	nt	-17%	-8%	nt
O=C(O)c1ccc(N/N=C/c2ccc(F)c(F)c2)cc1	7%	?	-2%	2%	?	-2%
CSCC[C@H](NC(=O)[C@H](Cc1ccccc1)NC(=O)[C@H](Cc1cnc[nH]1)NC(=O)CNC(=O)[C@@H](NC(=O)[C@H](C)NC(=O)[C@H](Cc1c[nH]c2ccccc12)NC(=O)[C@H](CC(C)C)NC(=O)[C@H](CC(N)=O)NC(=O)CN)[C@@H](C)O)C(N)=O	nt	nt	nt	-3%	nt	nt
COc1ccc(OC)c(CNC(=O)c2cnc(N(C)C)nc2)c1	7%	2%	nt	nt	5%	-4%[46 µM]
Cc1ccccc1N=Nc1ccc(O)c2ncccc12	8%	-17%	-25%	-6%	?	?
N#CC(c1ccccn1)c1ncc(C(F)(F)F)cc1Cl (centres undefined)	4%	-1%	2%	1%	-6%	nt
O=C(Cc1ccc(Br)cc1)c1ccc(O)cc1O	-15%	?	-11%	9%	-17%	?
Oc1c(I)cc(Cl)c2cccnc12	?	?	14µM*	-10%	?	?
Nc1ccccc1C(=O)/C=C\c1ccc2c(c1)OCO2	5%[11.6 µM]	?	nt	13%[13.1 µM]	1.3µM*	nt
Oc1ccc(/C=N/Nc2ccc3ccccc3c2)c(O)c1	?	20µM*[quencher]	?	-11%	18µM*	nt
CCOC(=O)C(CC)Sc1ncnc2sc3c(c12)CCCC3 (centres undefined)	-13%	-8%	nt	nt	-13%	nt
COC(=O)c1ccccc1N/C=C1\CCc2c(c(C)nn2-c2ccccn2)C1=O	?	?	?	1%	14µM*	8%
O=C(Nc1cccc(-c2nc3ncccc3o2)c1)c1ccc(-c2cccc(Cl)c2Cl)o1	-15%	?	nt	nt	?	nt
Cc1ccc(/C=N\NC(=O)C2COc3cc4ccccc4cc3O2)o1 (centres undefined)	0%	-26%	?	4%	?	-1%[0.0737 µM]
O=C(O)c1cc(NN=Nc2cccc([N+](=O)[O-])c2)cc([N+](=O)[O-])c1	-2%	-23%	1%	-8%	?	nt
CCOC(=O)c1nc(N)c(=O)n(-c2ccccc2)n1	-3%	3%	6%	-8%	-9%	5%
O=C(CSCc1nc2ccccc2[nH]1)Nc1ccc2ccccc2c1	?	?	?	-2%	22µM*	-3%
